# Measurements from PubChem BioAssay (NCATS).
# Unmarked numbers belong to inactive results. Records with an inconclusive call do not appear. The list shows a part of the results. A call without a number means that no potency is given here. The source made the active and inactive calls. Unless noted, the call rests on the fitted dose curve; in most records, active means well fitted curve in the direction sought with a large enough effect; inconclusive means small, poorly fitted or top-dose-only effect, or another doubt; inactive means no such curve, though single readings can be large; an effect the other way counts as inactive or inconclusive.
# Experiments:
# [1] = biological target: Rap guanine nucleotide exchange factor 3 (Homo sapiens) (UniProt O95398); test: Confirmatory qHTS for antagonist of cAMP-regulated guanine nucleotide exchange factor 3 (EPAC1) (AID 1645880); settings: EPAC1 Rap1B-BODIPY-GDP exchange, fluorescence; activity, negative = inhibition: at 115 µM (top of the series); further: nearly all actives have a fitted effect of over 55% in size; further: potency means the concentration at half of the fitted maximal effect
# In short: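 Released BODIPY-GDP fluoresces less than Rap1-bound BODIPY-GDP; the signal is followed at 480/540 nm at 5-min intervals over 30 min, after 5 min at room temperature. Reactions contain 100 nM EPAC1, 250 nM RAP1B-BODIPY-GDP and 50 uM GDP; results are normalized to ATA and DMSO.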
# [2] = biological target: Rap guanine nucleotide exchange factor 3 (Homo sapiens) (UniProt O95398); test: Confirmatory qHTS for agonist of cAMP-regulated guanine nucleotide exchange factor 3 (EPAC1) (AID 1645881);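 further: EPAC1 catalysed release of BODIPY-GDP from Rap1B seen as fluorescence loss; nearly all actives have a fitted effect of over 75% in size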
# [3] = biological target: Rap guanine nucleotide exchange factor 4 (Homo sapiens) (UniProt Q8WZA2); test: Confirmatory qHTS for agonist of cAMP-regulated guanine nucleotide exchange factor 4 (EPAC2) (AID 1645884);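 further: nucleotide exchange releases bodipy-GDP from Rap1 and this lowers its fluorescence; nearly all actives have a fitted effect of over 65% in size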
# [4] = biological target: Rap guanine nucleotide exchange factor 4 (Homo sapiens) (UniProt Q8WZA2); test: Confirmatory qHTS for antagonist of cAMP-regulated guanine nucleotide exchange factor 4 (EPAC2) (AID 1645885); further: nearly all actives have a fitted effect of over 25% in size
# [5] = biological target: Rap guanine nucleotide exchange factor 3 (Homo sapiens) (UniProt O95398); test: Counterscreen qHTS for agonist of cAMP-regulated guanine nucleotide exchange factor 3 (EPAC1) (AID 1645889); further: nearly all actives have a fitted effect of over 40% in size
# In short: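 Rap1B–BODIPY-GDP (250 nM) with 50 uM GDP; compounds pin-transferred to 9.74 nM–152 uM final (activator) or from 7.32 nM upwards (inhibitor). Fluorescence Ex/Em 480/540 nm read at 5 and 30 min, then after adding cAMP or buffer, at room temperature.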
# [6] = biological target: Tumor susceptibility gene 101 protein (Homo sapiens) (UniProt Q99816); test: qHTS Assay for Iinhibitors of HIV-1 Budding by Blocking the Interaction of PTAP/TSG101: Hit Validation (AID 651600); further: nearly all actives have a fitted effect of over 70% in size
# In short: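 Measuring PTAP–Tsg101 interaction by FP: protein at 10 uM and fluorescent peptide at 50 nM (final), buffer 10 mM HEPES pH 7.5 with 0.15 M NaCl, 3 mM EDTA, 0.1 mM TCEP, 0.01% Tween 20; 20 min incubation, r.t.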
# [7] = biological target: Lysosomal acid glucosylceramidase (Homo sapiens) (UniProt P04062); test: Glucocerebrosidase-p2 (AID 348; in the data active means potency below about 10 µM; further: potency means the concentration at half of the fitted maximal effect); settings: purified GBA, blue fluorogenic substrate, 40 min
# In short: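 Normal human glucocerebrosidase (0.2 nM) with blue fluorogenic substrate (80 uM final) in citrate/phosphate pH 5.9 with 10mM sodium taurocholate, 0.01% tween-20; 40 min RT, NaOH/glycine stop; fluorescence Ex 365/Em 440; AC50 from a titration from 0.6 nM upwards.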
# [8] = biological target: Cytochrome P450 1A2 (Homo sapiens) (UniProt P05177); test: p450-cyp1a2 (AID 410; calls by dose curve; further: potency means the concentration at half of the fitted maximal effect)
# In short: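 O-Demethylation of luciferin 6' methyl ether by human CYP1A2 is monitored as luciferase luminescence. Substrate sits at Km (100uM); enzyme is 20nM. Values are scaled to 57 uM furafylline as maximal inhibition.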
# [9] = NFAT Signaling Pathway (AID 444; active means well fitted curve in either direction with a large enough effect, not every such curve was filed as active;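 further: carbachol stimulus at about its EC50 of 1 µM final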); settings: Jurkat NFAT-bla M1, carbachol, beta-lactamase ratio, 5 h; at 7.69 µM (top of the series) unless noted
# In short: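 Jurkat cells with NFAT-driven β-lactamase reporter and co-expressed M1 receptor, stimulated with carbachol (final 1 uM, ~EC50), compound titration, 5 h at 37 °C. CCF4 loaded 1 h at RT; 460/530 nm ratio gave %activity and AC50.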
# [10] = Stat Signaling Pathway (AID 446; active means well fitted curve in either direction with a large enough effect, not every such curve was filed as active;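 further: ME-180 cervical cancer cells given 40 pM IL-6 alongside compound; SIE-controlled beta-lactamase reporter measured as 460/530 nm FRET emission ratio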)
# In short: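 FRET read-out (405 nm excitation, 460/530 nm emission) of a beta-lactamase reporter under a STAT-inducible element in ME-180 cervical carcinoma cells. Cells with compound receive 40 pM IL-6 for 5 h. Values are normalised to AC90 stimulation and AC90 JAK-inhibitor controls.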
# [11] = biological target: Glucocorticoid receptor (Homo sapiens) (UniProt P04150); test: GR-GFP Redistribution (AID 450;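 active means compounds whose dose series gives a full or clear partial fitted curve of increased nuclear translocation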; further: potency means the concentration at half of the fitted maximal effect); settings: U2OS GR-GFP nuclear translocation, laser cytometry, 2 h
# [12] = biological target: Glucocorticoid receptor (Homo sapiens) (UniProt P04150); test: GR-EFC Redistribution (AID 451; calls by dose curve; further: potency means the concentration at half of the fitted maximal effect); settings: CHO-K1 GR-EFC translocation, beta-gal luminescence, 2 h
# In short: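 CHO-K1 cells expressing nuclear EA and GR-ED fragments of b-gal; compounds titrated up to 46 uM final, 2 h at 37 C. GR nuclear translocation read as complemented b-gal luminescence after 1 h RT detection.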
# [13] = biological target: Mitogen-activated protein kinase 10 (Mus musculus) (UniProt Q61831); test: JNK3 AlphaScreen Assay (AID 530; active means well fitted curve in either direction with a large enough effect, not every such curve was filed as active;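 further: kinase came from lysate of stimulated human HepG2 cells; signal reports phosphorylation of biotinylated GST-cJun 1-79 at Ser73 with 10 µM ATP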)
# In short: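 Activity was read by AlphaScreen after JNK3-containing HepG2 lysate (cytokine pre-activated) phosphorylated biotinylated GST-cJun with 10 uM ATP at room temperature. Phospho-Ser73 cJun antibody with Protein-A acceptor beads provided detection.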
# [14] = biological target: 3',5'-cyclic-AMP phosphodiesterase 4B (Homo sapiens) (UniProt Q07343); test: qHTS Assay for Inhibitors of PDE-IV (AID 607; active means well fitted activation curve with a large enough effect in the main read-out, with a control signal flat, not every such curve was filed as active)
# In short: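 Cell-based read-out of cAMP via a modified cyclic nucleotide-gated channel and membrane potential dye (535/590 nm) in HEK293 cells expressing PDE4 endogenously. Compounds tested up to 22.9 uM final; 100 uM RO 20-1724 reference.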
# [15] = biological target: Cytochrome P450 3A4 (Homo sapiens) (UniProt P08684); test: qHTS Assay for Inhibitors and Substrates of Cytochrome P450 3A4 (AID 884); further: potency means the concentration at half of the fitted maximal effect; nearly all actives have a fitted effect of over 50% in size
# In short: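 Luminescent readout of luciferin produced by CYP3A4 (20 nM) dealkylation of Luciferin-PPXE, 25 uM (its KM). NADPH-driven reaction ran 60 min at RT after 10 min compound preincubation; data scaled to 57 uM ketoconazole as 100% inhibition.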
# [16] = biological target: Cytochrome P450 3A4 (Homo sapiens) (UniProt P08684); test: qHTS Assay for Activators of Cytochrome P450 3A4 (AID 885); further: nearly all actives have a fitted effect of over 65% in size
# In short: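 Luminescent readout of luciferin formed from 25 uM Luciferin-PPXE (KM level) by 20 nM CYP3A4 in 200 mM KPO4, with 60 min NADPH-driven reaction at room temperature after 10 min compound exposure. Ketoconazole (57 uM) defined 100% inhibition.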
# [17] = biological target: Vitamin D3 receptor (Homo sapiens) (UniProt P11473); test: qHTS for Inhibitors of the vitamin D receptor (VDR): Hit Validation in Primary Screen (AID 602199); settings: VDR-coactivator inhibition assay, qHTS confirmation; further: potency means the concentration at half of the fitted maximal effect
# In short: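 Fluorescence polarization (Ex 620/Em 688 nm) of Alexa 647-SRC2-3 peptide with 800 nM VDR and 5 uM LG19078. Compounds at several concentrations, 2 h at room temperature.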
# [18] = biological target: Vitamin D3 receptor (Homo sapiens) (UniProt P11473); test: qHTS for Inhibitors of the vitamin D receptor (VDR): Hit Validation using a Beta-Lactamase Assay (AID 602202)
# In short: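 Stably transfected HEK293 cells expressing VDR-GAL4 DNA-binding domain fusion with UAS-driven beta-lactamase reporter, activated by agonist LG190178; compounds incubated 18 h, then FRET beta-lactam substrate 2 h; cleaved substrate read at 447 nm emission.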
# [19] = qHTS for Inhibitors of the vitamin D receptor (VDR): Hit Validation using a Cytotoxicity Assay (AID 602204); further: nearly all actives have a fitted effect of over 75% in size
# In short: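 Using cycloheximide at high concentration as positive control and DMSO as negative, cells plated at 20,000 per well (4 h) are exposed to compounds for 18 h; ATP luminescence is read after 30 min.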
# [20] = biological target: DNA polymerase eta (Homo sapiens) (UniProt Q9Y253); test: qHTS for Inhibitors of Polymerase Eta: Confirmatory Assay for Cherry-picked Compounds (AID 720502); settings: Pol eta primer extension, TAMRA/BHQ fluorescence, 10 min; further: potency means the concentration at half of the fitted maximal effect
# In short: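 10 nM Pol eta + cpd, 15 min RT; start w/ 50 nM final primer/TAMRA-reporter/BHQ-2-template substrate; kinetic read 0 and 10 min, ex 525/em 598 nm. Buffer-only wells = negative control.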
# [21] = AP1 Signaling Pathway (AID 357; active means well fitted curve in either direction with a large enough effect, not every such curve was filed as active;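 further: ME-180 reporter cells stimulated with EGF at its EC50 level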); settings: ME-180 (cervical carcinoma) AP-1-bla reporter, EGF-induced, beta-lactamase ratio, 5 h; at 7.69 µM (top of the series) unless noted
# In short: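 AP-1-bla ME-180 cells, Opti-MEM + 0.5% dialyzed FBS, plated overnight 37 °C. Cpd titration + EC50 EGF, 5 h 37 °C. CCF4 2.5 h RT; ex 405, em 460/530 ratio → %activity, AC50.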
# [22] = biological target: Cytochrome P450 2C19 (Homo sapiens) (UniProt P33261); test: qHTS Assay for Inhibitors and Substrates of Cytochrome P450 2C19 (AID 899); further: potency means the concentration at half of the fitted maximal effect; nearly all actives have a fitted effect of over 60% in size
# In short: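 Luminescent read-out of luciferin formed from Luciferin-H EGE (10uM, equal to KM). Enzyme 5nM in 50mM KPO4; compound added, 10 min at 37C, then NADPH regenerating system for 60 min at 37C. Full inhibition defined by 57uM ketoconazole.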
# [23] = biological target: Dual specificity protein kinase CLK4 (Homo sapiens) (UniProt Q9HAZ1); test: qHTS Assay for Inhibitors of CDC-like Kinase 4 (Kinase-Glo Assay) (AID 1770); further: nearly all actives have a fitted effect of over 65% in size
# In short: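 Clk4 25 nM, RS peptide 100 uM, ATP 1 uM, pH 7.5 Tris, 10 mM MgCl2, 2.5 mM DTT; 4.5 h RT; ATP depletion read by Kinase-Glo luminescence.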
# [24] = biological target: Ubiquitin carboxyl-terminal hydrolase 1 (Homo sapiens) (UniProt O94782); test: Inhibitors of USP1/UAF1: Pilot qHTS (AID 504865);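 further: rhodamine fluorescence freed from ubiquitin-rhodamine substrate followed over time; top concentration of the series differs between compounds; nearly all actives have a fitted effect of over 35% in size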
# In short: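 Enzyme-free wells gave the negative control, while test wells held 1nM USP1/UAF1 preincubated with compound for 15 min at room temperature. Ub-Rho at 150nM final started the reaction, and fluorescence at 480/540 nm was recorded kinetically.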
# Rap guanine nucleotide exchange factor 4 (Homo sapiens), sequence (Q8WZA2 whole entry, looked up): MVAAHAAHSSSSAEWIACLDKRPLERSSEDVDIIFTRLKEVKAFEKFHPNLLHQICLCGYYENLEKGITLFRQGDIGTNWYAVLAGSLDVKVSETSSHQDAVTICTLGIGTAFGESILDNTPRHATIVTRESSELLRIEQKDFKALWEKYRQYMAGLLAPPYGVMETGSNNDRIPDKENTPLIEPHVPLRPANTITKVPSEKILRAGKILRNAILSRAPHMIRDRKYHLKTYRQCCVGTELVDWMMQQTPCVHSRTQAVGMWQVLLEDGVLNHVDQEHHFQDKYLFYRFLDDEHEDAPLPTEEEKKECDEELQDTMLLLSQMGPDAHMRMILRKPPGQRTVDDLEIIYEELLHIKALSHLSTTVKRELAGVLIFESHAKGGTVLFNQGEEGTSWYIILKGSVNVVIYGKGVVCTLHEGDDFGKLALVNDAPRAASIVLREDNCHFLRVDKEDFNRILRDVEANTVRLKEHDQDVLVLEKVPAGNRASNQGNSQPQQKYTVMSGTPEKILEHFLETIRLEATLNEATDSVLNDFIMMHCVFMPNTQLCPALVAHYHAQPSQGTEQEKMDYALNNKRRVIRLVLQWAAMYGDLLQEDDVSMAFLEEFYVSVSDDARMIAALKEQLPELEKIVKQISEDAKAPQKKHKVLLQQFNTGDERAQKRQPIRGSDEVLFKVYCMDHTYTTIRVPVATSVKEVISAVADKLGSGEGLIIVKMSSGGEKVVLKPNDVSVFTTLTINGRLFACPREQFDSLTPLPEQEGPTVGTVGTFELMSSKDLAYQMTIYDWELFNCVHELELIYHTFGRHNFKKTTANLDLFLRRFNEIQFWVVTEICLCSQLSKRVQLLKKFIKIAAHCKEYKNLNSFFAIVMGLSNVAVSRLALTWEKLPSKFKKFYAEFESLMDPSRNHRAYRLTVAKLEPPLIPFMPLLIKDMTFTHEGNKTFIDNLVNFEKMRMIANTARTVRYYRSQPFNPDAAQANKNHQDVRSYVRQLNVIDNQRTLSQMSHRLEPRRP
# Rap guanine nucleotide exchange factor 3 (Homo sapiens), sequence (O95398 whole entry, looked up): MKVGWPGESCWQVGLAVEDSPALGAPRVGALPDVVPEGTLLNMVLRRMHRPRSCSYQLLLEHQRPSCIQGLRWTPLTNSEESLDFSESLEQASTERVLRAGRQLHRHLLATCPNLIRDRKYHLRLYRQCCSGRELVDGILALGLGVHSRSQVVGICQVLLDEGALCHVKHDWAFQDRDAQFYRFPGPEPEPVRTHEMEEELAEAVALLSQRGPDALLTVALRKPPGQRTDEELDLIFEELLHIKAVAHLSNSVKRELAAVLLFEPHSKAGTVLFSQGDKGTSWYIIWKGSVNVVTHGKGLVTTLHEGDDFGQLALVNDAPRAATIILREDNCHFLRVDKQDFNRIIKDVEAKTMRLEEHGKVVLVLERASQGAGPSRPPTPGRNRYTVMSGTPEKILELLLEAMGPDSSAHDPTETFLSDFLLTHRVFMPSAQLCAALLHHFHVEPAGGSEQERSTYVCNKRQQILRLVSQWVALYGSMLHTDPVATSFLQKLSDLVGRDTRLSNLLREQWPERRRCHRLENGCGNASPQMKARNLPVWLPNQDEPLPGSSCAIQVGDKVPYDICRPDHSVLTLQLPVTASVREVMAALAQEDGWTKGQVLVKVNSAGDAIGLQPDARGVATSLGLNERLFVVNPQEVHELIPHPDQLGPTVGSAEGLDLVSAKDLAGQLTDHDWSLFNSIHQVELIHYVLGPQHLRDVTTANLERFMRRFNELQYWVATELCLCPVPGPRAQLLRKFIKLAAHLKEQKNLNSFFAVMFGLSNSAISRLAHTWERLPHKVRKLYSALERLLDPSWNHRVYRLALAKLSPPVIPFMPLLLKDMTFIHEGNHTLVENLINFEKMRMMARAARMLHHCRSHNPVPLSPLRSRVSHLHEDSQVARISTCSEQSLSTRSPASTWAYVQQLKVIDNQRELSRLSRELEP
# Glucocorticoid receptor (Homo sapiens), sequence (P04150 whole entry, looked up, the tested form may be a part): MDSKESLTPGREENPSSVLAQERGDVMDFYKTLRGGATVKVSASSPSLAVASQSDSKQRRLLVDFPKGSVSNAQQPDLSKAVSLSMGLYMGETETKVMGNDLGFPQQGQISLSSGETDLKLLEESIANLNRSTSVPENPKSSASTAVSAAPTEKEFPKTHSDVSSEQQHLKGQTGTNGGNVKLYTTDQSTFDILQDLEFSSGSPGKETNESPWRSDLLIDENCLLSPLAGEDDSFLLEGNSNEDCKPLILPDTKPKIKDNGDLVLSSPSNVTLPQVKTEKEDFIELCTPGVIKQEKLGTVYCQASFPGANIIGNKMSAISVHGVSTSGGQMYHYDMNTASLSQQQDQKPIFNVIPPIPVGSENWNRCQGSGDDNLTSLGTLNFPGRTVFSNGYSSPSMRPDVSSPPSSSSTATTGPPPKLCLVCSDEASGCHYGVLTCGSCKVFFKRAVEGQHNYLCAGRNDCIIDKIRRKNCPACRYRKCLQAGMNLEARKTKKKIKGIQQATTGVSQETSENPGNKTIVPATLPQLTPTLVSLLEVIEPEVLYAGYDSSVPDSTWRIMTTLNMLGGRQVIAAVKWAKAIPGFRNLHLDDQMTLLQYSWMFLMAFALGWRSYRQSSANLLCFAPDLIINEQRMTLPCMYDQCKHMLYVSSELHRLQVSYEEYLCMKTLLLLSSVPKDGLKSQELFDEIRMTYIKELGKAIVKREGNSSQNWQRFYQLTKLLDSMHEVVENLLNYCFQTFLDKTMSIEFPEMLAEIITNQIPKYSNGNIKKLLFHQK
# Cytochrome P450 3A4 (Homo sapiens), sequence (P08684 whole entry, looked up): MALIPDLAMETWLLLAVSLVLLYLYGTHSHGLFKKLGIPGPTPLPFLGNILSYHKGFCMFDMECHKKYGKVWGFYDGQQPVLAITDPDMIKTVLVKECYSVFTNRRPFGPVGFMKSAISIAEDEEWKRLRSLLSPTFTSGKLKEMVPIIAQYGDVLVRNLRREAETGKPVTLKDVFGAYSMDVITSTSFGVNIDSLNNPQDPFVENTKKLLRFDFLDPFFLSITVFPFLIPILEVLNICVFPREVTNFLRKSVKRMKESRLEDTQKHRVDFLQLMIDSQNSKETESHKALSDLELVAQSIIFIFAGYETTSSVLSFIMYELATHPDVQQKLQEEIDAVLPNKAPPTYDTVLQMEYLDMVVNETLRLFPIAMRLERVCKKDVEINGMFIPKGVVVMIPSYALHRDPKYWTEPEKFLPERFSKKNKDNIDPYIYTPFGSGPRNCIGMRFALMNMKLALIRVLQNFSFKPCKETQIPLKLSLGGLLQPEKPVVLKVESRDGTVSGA
# Vitamin D3 receptor (Homo sapiens), sequence (P11473 whole entry, looked up, the tested form may be a part): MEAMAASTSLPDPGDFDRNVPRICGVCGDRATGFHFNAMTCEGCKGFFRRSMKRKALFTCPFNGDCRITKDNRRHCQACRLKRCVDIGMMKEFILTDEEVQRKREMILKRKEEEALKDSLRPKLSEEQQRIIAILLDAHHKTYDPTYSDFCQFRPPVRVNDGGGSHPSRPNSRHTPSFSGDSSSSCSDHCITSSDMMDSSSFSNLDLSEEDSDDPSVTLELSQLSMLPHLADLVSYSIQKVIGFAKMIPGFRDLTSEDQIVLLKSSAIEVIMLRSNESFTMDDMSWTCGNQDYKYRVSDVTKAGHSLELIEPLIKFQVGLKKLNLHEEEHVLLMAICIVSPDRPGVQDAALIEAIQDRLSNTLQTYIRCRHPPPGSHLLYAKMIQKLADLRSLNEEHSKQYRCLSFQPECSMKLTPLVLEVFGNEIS
# Lysosomal acid glucosylceramidase (Homo sapiens), sequence (P04062 whole entry, looked up): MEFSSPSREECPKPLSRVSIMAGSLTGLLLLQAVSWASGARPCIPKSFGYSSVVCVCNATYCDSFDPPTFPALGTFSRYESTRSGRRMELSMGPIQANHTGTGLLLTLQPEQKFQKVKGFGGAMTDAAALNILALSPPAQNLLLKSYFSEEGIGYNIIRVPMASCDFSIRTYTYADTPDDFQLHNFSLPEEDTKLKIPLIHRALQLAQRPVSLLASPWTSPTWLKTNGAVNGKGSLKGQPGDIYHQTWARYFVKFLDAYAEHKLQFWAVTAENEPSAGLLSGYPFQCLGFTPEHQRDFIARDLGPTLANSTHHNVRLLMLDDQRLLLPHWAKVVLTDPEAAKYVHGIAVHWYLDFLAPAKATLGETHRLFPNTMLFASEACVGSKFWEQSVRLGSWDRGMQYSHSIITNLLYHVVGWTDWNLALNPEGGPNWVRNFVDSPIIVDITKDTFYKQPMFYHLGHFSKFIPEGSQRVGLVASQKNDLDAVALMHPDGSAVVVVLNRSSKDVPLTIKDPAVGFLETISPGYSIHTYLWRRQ
# 3',5'-cyclic-AMP phosphodiesterase 4B (Homo sapiens), sequence (Q07343 whole entry, looked up): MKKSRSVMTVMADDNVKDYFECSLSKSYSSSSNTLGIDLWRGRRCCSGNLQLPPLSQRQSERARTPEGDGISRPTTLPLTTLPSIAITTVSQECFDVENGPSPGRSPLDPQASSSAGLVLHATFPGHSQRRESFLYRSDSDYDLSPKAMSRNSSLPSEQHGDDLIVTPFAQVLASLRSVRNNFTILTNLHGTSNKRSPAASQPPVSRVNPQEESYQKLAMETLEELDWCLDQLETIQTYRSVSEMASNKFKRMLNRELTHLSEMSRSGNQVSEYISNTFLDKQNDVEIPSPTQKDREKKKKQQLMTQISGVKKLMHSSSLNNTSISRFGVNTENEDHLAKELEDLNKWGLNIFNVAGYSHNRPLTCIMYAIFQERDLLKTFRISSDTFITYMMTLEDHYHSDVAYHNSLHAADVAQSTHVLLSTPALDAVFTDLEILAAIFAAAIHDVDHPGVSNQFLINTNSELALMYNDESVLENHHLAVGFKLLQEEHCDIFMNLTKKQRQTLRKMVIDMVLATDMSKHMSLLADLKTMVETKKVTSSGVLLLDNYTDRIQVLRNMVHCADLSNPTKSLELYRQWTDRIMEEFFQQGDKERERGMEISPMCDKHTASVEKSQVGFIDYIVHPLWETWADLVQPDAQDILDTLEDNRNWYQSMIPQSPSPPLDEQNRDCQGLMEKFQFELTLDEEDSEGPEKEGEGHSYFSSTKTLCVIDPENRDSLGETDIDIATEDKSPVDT
smiles,measurement,setting,value
Cc1cc2ccccn2c1C(=O)c1cccc(F)c1,Potency,[1],inactive
same,Potency,[2],inactive
same,Potency,[3],inactive
same,Potency,[4],inactive
same,Potency,[5],inactive
CCOC(=O)c1cnc2ccc(OC)cc2c1Nc1ccc(N2CCN(C)CC2)cc1,Potency,[6],inactive
same,Potency,[1],inactive
same,Potency,[2],inactive
same,activation,[3],"12.5% [at 17.1 µM, percent relative to cAMP agonist control]"
same,Potency,[4],inactive
same,activation,[5],12.2% [at 30.8 µM]
O=C1N/C(=N/NC(=O)c2cccc3ccccc23)S/C1=C\c1ccccc1OCc1ccccc1,Potency,[1],3.55 µM (active)
same,Potency,[2],inactive
same,activation,[3],"0.729% [at 17.1 µM, percent relative to cAMP agonist control]"
same,Potency,[4],inactive
same,activation,[5],8.81% [at 30.8 µM]
COc1ccc(Oc2ncc3nc(CCc4ccccc4)c(=O)n(CCC#N)c3n2)cc1,Potency,[7],> 11.4 µM
same,Potency,[8],6.31 µM (active)
same,"activity change, negative = inhibition",[9],3.1%
same,outcome,[10],inactive
same,Potency,[11],> 9.22 µM
same,Potency,[12],> 46 µM
same,Potency,[13],inactive
same,Potency,[14],inactive
same,Potency,[15],1.58 µM (active)
same,outcome,[16],inactive
same,Potency,[1],inactive
same,Potency,[2],inactive
same,Potency,[3],inactive
same,Potency,[4],inactive
CCCOc1ccc(/C(O)=C2/C(=O)C(=O)N(c3ccccn3)C2c2ccc(OC)cc2)cc1C (stereo not given),Potency,[1],33.8 µM (active)
same,Potency,[2],inactive
same,Potency,[3],inactive
same,Potency,[4],inactive
same,Potency,[5],inactive
O=C(O)c1ccc2c(c1)C(=O)N(c1ccc(/C=C/C(=O)c3ccccc3)cc1)C2=O,Potency,[17],10.6 µM (active)
same,Potency,[18],inactive
same,Potency,[19],inactive
same,Potency,[20],33.8 µM (active)
same,Potency,[1],39.8 µM (active)
same,Potency,[2],inactive
same,activation,[3],"5.43% [at 17.1 µM, percent relative to cAMP agonist control]"
same,Potency,[4],inactive
same,activation,[5],8.33% [at 30.8 µM]
CN(C)c1ncc2nc(CCc3ccccc3)c(=O)n(Cc3cccs3)c2n1,Potency,[7],> 11.4 µM
same,"activity change, negative = inhibition",[21],16.2%
same,Potency,[8],1.58 µM (active)
same,"activity change, negative = inhibition",[9],-16.3%
same,outcome,[10],inactive
same,Potency,[11],> 9.22 µM
same,Potency,[12],> 46 µM
same,Potency,[14],inactive
same,outcome,[16],inactive
same,Potency,[22],6.31 µM (active)
same,Potency,[23],inactive
same,Potency,[24],inactive
same,Potency,[1],inactive
same,Potency,[2],inactive
same,Potency,[3],inactive
same,Potency,[4],inactive
